# According to PubChem BioAssay AID588511 (Johns Hopkins Ion Channel Center, 2011):
# Out of some 310,000 compounds screened, about 3,600 (1.2%) were called active.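 The calls were made as follows: active = ratio plate-corrected score three or more library SD toward inhibition, starting fluorescence score within five deviations; inactive = the rest.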 The list comes from a sample in which actives are over-represented; it also holds similar structures and randomly drawn compounds.
# Target: Anoctamin-1 (Mus musculus) (UniProt Q8BHY3)
# Sequence (Q8BHY3 whole entry, looked up): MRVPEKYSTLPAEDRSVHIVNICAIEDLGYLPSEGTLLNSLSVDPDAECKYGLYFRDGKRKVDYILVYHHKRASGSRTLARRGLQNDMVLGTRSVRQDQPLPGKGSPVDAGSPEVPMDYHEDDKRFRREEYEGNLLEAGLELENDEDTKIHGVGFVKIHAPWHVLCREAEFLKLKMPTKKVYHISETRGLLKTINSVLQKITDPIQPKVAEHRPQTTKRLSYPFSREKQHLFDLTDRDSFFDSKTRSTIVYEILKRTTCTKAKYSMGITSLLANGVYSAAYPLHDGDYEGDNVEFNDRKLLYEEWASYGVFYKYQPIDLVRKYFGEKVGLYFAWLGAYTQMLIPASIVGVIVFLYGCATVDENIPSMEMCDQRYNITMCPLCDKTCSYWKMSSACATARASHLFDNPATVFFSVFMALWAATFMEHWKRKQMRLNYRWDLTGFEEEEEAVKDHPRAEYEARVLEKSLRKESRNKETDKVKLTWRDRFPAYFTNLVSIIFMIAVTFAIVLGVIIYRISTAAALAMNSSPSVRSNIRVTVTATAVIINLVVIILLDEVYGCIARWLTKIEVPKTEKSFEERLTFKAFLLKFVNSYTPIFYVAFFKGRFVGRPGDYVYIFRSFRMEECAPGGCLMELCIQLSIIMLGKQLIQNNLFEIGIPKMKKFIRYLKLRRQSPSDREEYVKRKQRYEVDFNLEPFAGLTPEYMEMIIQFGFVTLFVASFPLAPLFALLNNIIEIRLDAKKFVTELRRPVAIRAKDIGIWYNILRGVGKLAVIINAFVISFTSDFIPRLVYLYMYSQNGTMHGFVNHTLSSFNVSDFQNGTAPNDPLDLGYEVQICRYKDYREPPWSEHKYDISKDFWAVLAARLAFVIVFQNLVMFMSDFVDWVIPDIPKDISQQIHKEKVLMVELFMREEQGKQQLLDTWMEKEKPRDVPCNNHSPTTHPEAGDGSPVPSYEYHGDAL
# Test: blockers of mouse ANO1 Ca-activated Cl channel – cell-based, HTS, primary screen (AID 588511);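 as to normalized B-score (activity score, 25-100; higher = stronger inhibition): score derived from kinetic fluorescence span divided by baseline fluorescence per well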
# Conditions: HEK293 TMEM16A/YFP iodide influx fluorescence, ionomycin; at 10 µM
row,Structure (SMILES),"normalized B-score (activity score, 25-100; higher = stronger inhibition)"
1,CCn1cc(CN2CCC(C(=O)Nc3cccc(-c4cccc(Cl)c4)c3)CC2)cn1,inactive
2,Cc1ccc(S(=O)(=O)N2[C@@H](c3cccc(Cl)c3)C(C(=O)O)=CC[C@H]2c2ccc(Cl)c(Cl)c2)cc1,100 (active)
3,Cc1cc(C)cc(NS(=O)(=O)c2ccc(F)cc2)c1,inactive
4,NC(=O)c1c(Nc2nc3c(F)cccc3s2)sc2c1CCCC2,25 (active)
5,COc1ccc(CCNC(=O)C2CCCN(Cc3nc(-c4cccc(Cl)c4)oc3C)C2)cc1OC (stereo not drawn),100 (active)
6,Cn1nnnc1NCc1ccc(Cl)c(Cl)c1,inactive
7,CCOc1ccc(S(=O)(=O)N2CCCC(C(=O)N3CCC(C(N)=O)CC3)C2)cc1Cl (stereo not drawn),inactive
8,CO[C@@H]1[C@@H](OC(N)=O)[C@@H](O)C(Oc2ccc3c(O)c(NC(=O)c4ccc(O)c(CC=C(C)C)c4)c(=O)oc3c2C)OC1(C)C (stereo partly drawn),inactive
9,Cc1ccc(S(=O)(=O)NC(=O)Nc2nc(-c3ccc(F)c(F)c3)cs2)cc1,inactive
10,Cc1cccc(-c2c(NC(=O)c3ccco3)oc3ccc(Cl)cc3c2=O)c1,inactive
11,O=c1cc(C(F)(F)F)[nH]c(=O)n1C1CCCCC1,25 (active)
12,COc1ccc(CC(=O)Nc2nc(-c3ccc(F)c(F)c3)cs2)cc1OC,25 (active)
13,Cc1ccc(C2(C(F)(F)F)N=C3Sc4cc(C)cc(C)c4N3C(=O)N2)cc1 (stereo not drawn),inactive
14,CC(=O)N1CCCc2cc(S(=O)(=O)N3CCCC(C(=O)NCc4ccc(Cl)cc4)C3)ccc21 (stereo not drawn),inactive
15,O=C(Cc1c(F)cccc1Cl)Nc1ccc(-n2cnnn2)cc1,inactive
16,COc1cccc(NC(=O)c2ccc(S(=O)(=O)N(C)C)cc2)c1,inactive
17,COc1ccc(/C(C)=N\NC(=O)c2ccc(-c3ccccc3)cc2)c(F)c1,inactive
18,COc1ccc(NC(=O)c2ccccc2[N+](=O)[O-])cc1OC,inactive
19,CN1C(=O)/C(=C\c2cc(Br)cs2)c2ccccc21,inactive
20,COc1ccc(C(=O)COC(=O)CNC(=O)c2cccs2)cc1Br,inactive
21,O=C(NCCN1CCOCC1)c1ccc2c(c1)N(Cc1ccc(Cl)cc1)CCS2,inactive
22,Cc1cc(C)c2c(-n3cccc3)c(C(=O)NNS(=O)(=O)c3ccc(F)cc3)sc2n1,inactive

row,Structure (SMILES),"normalized B-score (activity score, 25-100; higher = stronger inhibition)"
1,O=C(N/N=C/c1cc(Cl)cc([N+](=O)[O-])c1O)C(O)(c1ccccc1)c1ccccc1,100 (active)
2,Cn1cnc(C(F)(F)F)c1-c1ccc([N+](=O)[O-])cc1,inactive
3,COc1ccc(CCNC(=O)C(=O)NCC2OCCN2S(=O)(=O)c2ccc(F)cc2)cc1OC (stereo not drawn),inactive
4,Cc1ccc(-c2csc(-c3c[nH]c4ccccc34)n2)cc1,100 (active)
5,CC1=C(C(=O)NC2CC(C)(C)Cc3c2cnn3-c2ccc(C)cc2)OCCO1 (stereo not drawn),inactive
6,CC1(C)O[C@@H]2CC3C4C[C@H](F)C5=CC(=O)C=CC5(C)C4C(O)CC3(C)[C@]2(C(=O)CO)O1 (stereo partly drawn),inactive
7,Cc1cccnc1NC(=O)Cn1c(=O)oc2ccccc21,inactive
8,O=C(Nc1nc(-c2ccc3c(c2)OCO3)cs1)c1ccncc1,100 (active)
9,Cc1ccc(S(=O)(=O)NC2CCCCCC2)cc1C(N)=O,inactive
10,Nc1nc(-c2ccccc2)cc(-c2ccccc2)n1,inactive
11,Cn1cncc1COC(=O)c1ccc(Cl)cc1,inactive
12,CCC(C)c1ccccc1NC(=O)CN(C)CC(=O)Nc1ccccc1SC (stereo not drawn),inactive
13,Cc1cc(OC(=O)c2ccc(Cl)cc2)cc(=O)n1C,inactive
14,O=C(C1CC1)N1CCN=C1SCc1ccc(Cl)cc1,inactive
15,O=C(CN1C(=O)S/C(=C\c2ccccc2F)C1=O)NCCCn1ccnc1,inactive
16,COc1ccc(C(C#N)N2N=C(C)CC2(C)C)cc1 (stereo not drawn),inactive
17,CN(C)c1ccc(-c2nnc(-c3cccnc3)o2)cc1,inactive
18,CN(c1ccc(C(=O)N2CCc3ccccc3C2)cc1)S(C)(=O)=O,inactive
19,O=C(N/N=C1\CCSC1)c1cc(Cl)ccc1O,inactive
20,COCCn1c(=O)[nH]c(=O)c2cc(C(=O)c3cc(OC)ccc3O)cnc21,inactive
21,Cc1nc2ccccc2cc1OCc1ccc(F)cc1,25 (active)
22,Cc1ccc(-n2[nH]c(C)c(/C=N/N3C(=O)c4cccc5cccc(c45)C3=O)c2=O)cc1,100 (active)

row,Structure (SMILES),"normalized B-score (activity score, 25-100; higher = stronger inhibition)"
1,COc1ccnc(Oc2ccccc2)c1-c1ncn[nH]1,inactive
2,COc1ccc([C@H]2[C@H](C(C)=O)N3N=Cc4ccccc4C3C23C(=O)OC(C)(C)OC3=O)cc1 (stereo partly drawn),inactive
3,O=C(OC1CCOC1=O)c1cccc(S(=O)(=O)Nc2ccc(F)cc2)c1 (stereo not drawn),inactive
4,COc1cc(C)c(C(C)C)cc1S(=O)(=O)n1ccnc1,inactive
5,O=C1CC(C(F)(F)C(F)(F)C(F)(F)C(F)(F)F)=Nc2ccccc2N1,inactive
6,O=C(N1CCCCC1)N1CCN(C(=O)N2CCCCC2)CC1,inactive
7,NC(=O)c1c(NC(=O)c2ccccc2)sc2c1CCCC2,inactive
8,COc1ccc(-c2csc(NC(=O)COC(=O)Cc3ccc(Cl)cc3Cl)n2)cc1,inactive
9,COc1ccc(-c2nc(SCC(=O)N3CCCC3)n[nH]2)cc1,inactive
10,CCOc1ccc(NC(=O)c2ccccc2NS(C)(=O)=O)cc1,inactive
11,CCOC(=O)CSc1nccc(N(C)C)c1C#N,inactive
12,O=[N+]([O-])c1cc(Cl)cc(/C=N/NC(=S)Nc2cc(S(=O)(=O)N3CCOCC3)ccc2Cl)c1O,100 (active)
13,Cn1c(=O)n(C)c2cc(S(=O)(=O)N3CCCc4ccccc43)ccc21,25 (active)
14,CSCc1ccc(C(=O)Nc2cc(C)cc(C)c2)cc1,inactive
15,Cc1nc(SCC(=O)N2CC(=O)Nc3ccccc32)c2c(C)c(C)sc2n1,inactive
16,CCN1CC=C2C(C#N)=C(N)C(C#N)(C#N)[C@H](c3ccoc3)[C@H]2C1,inactive
17,Cc1cnc(C)c(N2CCN(C(=O)C3CCC(=O)N(CCc4cccc(F)c4)C3)CC2)n1 (stereo not drawn),inactive
18,Cc1oc2c(F)c(F)c(F)c(F)c2c1S(=O)(=O)Nc1cccc(C(F)(F)F)c1,100 (active)
19,O=C(NCCc1c[nH]c2ccc(Cl)cc12)c1ccc([N+](=O)[O-])cc1,inactive
20,CCOC(=O)C1CCN(C(=O)C2CCCN(S(=O)(=O)c3ccc(OC)c(Cl)c3)C2)CC1 (stereo not drawn),inactive
21,CCN(CC)S(=O)(=O)c1ccc(N(C)Cc2ccc(C(F)(F)F)cc2)nc1,100 (active)
22,Cc1ccc(S(=O)(=O)N[C@@H](Cc2ccccc2)C(=O)N2CCC(C(=O)N[C@H](C(=O)O)C(C)O)CC2)cc1 (stereo partly drawn),inactive

row,Structure (SMILES),"normalized B-score (activity score, 25-100; higher = stronger inhibition)"
1,C[C@@H]1NC(=O)c2cc([N+](=O)[O-])cc(F)c2NCCC[C@@H](C(N)=O)NC(=O)[C@H](CC(N)=O)NC1=O,inactive
2,Cc1cc(NC(=O)[C@H](C)NC(=O)c2ccco2)ccc1Br,inactive
3,CC(=O)NCCc1ccc(S(=O)(=O)Nc2ccc(C)c(S(=O)(=O)N3CCOCC3)c2)cc1,inactive
4,CC(=O)N(C1=C(Cl)C(=O)c2ccccc2C1=O)c1ccc(C(=O)O)cc1,100 (active)
5,COCCCNC(=O)C1CCN(c2ccc(N3CCOCC3)nn2)CC1,inactive
6,CC(C)CCNC(=O)CC1C(=O)N(Cc2ccccc2)C(C)c2nc3ccccc3n21 (stereo not drawn),inactive
7,S=C(NCc1cccs1)Nc1ccc(Cl)cc1,25 (active)
8,C/C(=N\NS(=O)(=O)c1ccc(Cl)cc1)c1ccc(NC(=O)c2ccco2)cc1,inactive
9,CCCCNC(=O)CSc1nc2n[nH]c(C)c2c(=N)n1-c1cccc(Cl)c1C,25 (active)
10,CC(NC(=O)c1ccco1)C(=O)Nc1nc(-c2ccccn2)cs1 (stereo not drawn),100 (active)
11,COc1ccc(OC)c(S(=O)(=O)N2CCCC(C(=O)N3CCC(C(N)=O)CC3)C2)c1 (stereo not drawn),inactive
12,Cc1ccc(NC(=O)C2CC2c2ccccc2)cc1 (stereo not drawn),inactive
13,COc1ccc(C(=O)OCC(=O)Nc2ccc3[nH]c(=O)[nH]c3c2)c(OC)c1OC,inactive
14,CCC(=O)NC(Nc1nc2ccc(C)cc2s1)(C(=O)OC)C(F)(F)F (stereo not drawn),inactive
15,Cc1c(C(=O)OCC(=O)N2CCCC2=O)oc2ccccc12,inactive
16,CSc1ccc(C(=O)C2CCCN(C(=O)c3ccc(C)nc3)C2)cc1 (stereo not drawn),inactive
17,CN(C)CCCO/N=C(\c1ccccc1)c1ccncc1,inactive
18,CCn1c(SCC(=O)NCC2CCCO2)nc2cc(S(=O)(=O)N3CCCCC3)ccc21 (stereo not drawn),inactive
19,Cc1cc(C(F)F)n2nc(C(=O)Nc3ccc(S(=O)(=O)NC45CC6CC(CC(C6)C4)C5)cc3)nc2n1,inactive
20,COc1ccc(OC)c(NC(=O)CN(C)CCOc2ccc(Br)cc2)c1,inactive
21,CC(=O)Nc1ccc(S(=O)(=O)Nc2cc(C)cn(Cc3ccc(C)cc3)c2=O)cc1,inactive
22,O=c1[nH]c(SCc2cccc(F)c2)nc2ccccc12,inactive

row,Structure (SMILES),"normalized B-score (activity score, 25-100; higher = stronger inhibition)"
1,O=C(Nc1ncc([N+](=O)[O-])s1)C1COc2ccccc2O1 (stereo not drawn),25 (active)
2,O=C(NCc1ccc(Cl)cc1)NCc1ccc(Cl)cc1,inactive
3,Cc1cnc(NC(=O)c2ccccn2)s1,inactive
4,N#Cc1nc(COc2ccc(-c3ccccc3)cc2)oc1NCc1cccnc1,100 (active)
5,Cc1ccc([C@@H]2CC=C(C(=O)O)[C@H](c3cccc(Cl)c3)N2S(=O)(=O)c2ccc(C)cc2)cc1,inactive
6,Cc1cc(C)c(S(=O)(=O)c2cc(F)ccc2C)c(=O)[nH]1,inactive
7,COc1cccc(C(=O)NCCS(=O)(=O)NCC2CCCO2)c1 (stereo not drawn),inactive
8,Cc1cc(C)cc(N(CC(=O)NC2CCCC2)C(=O)CCC(=O)Nc2cc(C)on2)c1,inactive
9,CCN(CC)CC(=O)c1c[nH]c2ccc(OC)cc12,inactive
10,Cn1c(SCc2ccc(F)cc2)nnc1-c1ccncc1,inactive
11,COc1ccc(NC(=O)C2=CC(c3ccc(OC)c(OC)c3)=NS(=O)(=O)N2C)cc1,25 (active)
12,CCNc1nc(-c2cc3ccccc3o2)cs1,inactive
13,CCOC(=O)c1cccc(NC(=O)CCOc2ccccc2)c1,inactive
14,CN(C)CCCN1C(=O)CSC1c1ccc([N+](=O)[O-])cc1 (stereo not drawn),inactive
15,CCOc1ccc(CN2CCN(Cc3c[nH]c4ccccc34)CC2)cc1,inactive
16,CCOC(=O)C1CCN(S(=O)(=O)c2c(C)noc2C)CC1,inactive
17,Cc1nc(SC(C)C)[nH]c(=O)c1Cc1ccccc1,inactive
18,Cc1nc2c(ncn2-c2ccccc2)c(=O)n1NC(=O)CN1CCCC1,inactive
19,COc1cccc(/C=C/C(=O)Nc2ccc3c(c2)OCCO3)c1,inactive
20,Cc1ccc(OCC(=O)Nc2ccc3oc(=O)ccc3c2)cc1C,inactive
